Records with an inconclusive call do not appear. Calls of active or inactive are those of the source. The calls were made as follows: active = hit-call score of the fitted dose curve at least 0.9, where 1 is the maximum; inconclusive = response in the unintended direction; inactive = score below 0.9.

Sequence of human Protein Tyrosine Phosphatase Non-receptor Type 9 (PTPN9), PTPN9 (gene 5780) (P43378 whole entry, looked up): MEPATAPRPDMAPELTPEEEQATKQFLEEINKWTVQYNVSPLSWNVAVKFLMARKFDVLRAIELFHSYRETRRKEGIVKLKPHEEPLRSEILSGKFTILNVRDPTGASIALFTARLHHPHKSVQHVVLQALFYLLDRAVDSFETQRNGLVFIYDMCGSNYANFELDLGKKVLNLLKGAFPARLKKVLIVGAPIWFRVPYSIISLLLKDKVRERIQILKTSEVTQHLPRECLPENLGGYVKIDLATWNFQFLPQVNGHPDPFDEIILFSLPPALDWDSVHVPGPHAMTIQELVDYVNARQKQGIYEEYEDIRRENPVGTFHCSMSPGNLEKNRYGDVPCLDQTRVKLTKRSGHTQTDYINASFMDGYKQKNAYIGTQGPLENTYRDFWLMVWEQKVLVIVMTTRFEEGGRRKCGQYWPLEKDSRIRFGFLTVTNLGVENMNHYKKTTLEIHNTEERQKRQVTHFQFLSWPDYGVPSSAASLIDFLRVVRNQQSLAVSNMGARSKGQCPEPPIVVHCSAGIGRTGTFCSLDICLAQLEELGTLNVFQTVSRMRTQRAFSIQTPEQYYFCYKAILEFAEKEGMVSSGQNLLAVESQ

This test addresses human Protein Tyrosine Phosphatase Non-receptor Type 9 (PTPN9), PTPN9 (gene 5780) (UniProt P43378). The test can be described thus: NVS_ENZ_hPTPN9: NovaScreen (NVS) Enzymatic Assay for human Protein Tyrosine Phosphatase Non-receptor Type 9 (PTPN9) (AID 2283209). As to the method: NVS_ENZ_hPTPN9 is a biochemical, single-readout assay that uses extracted gene-proteins from SF9 in a cell-free assay. Measurements were taken 1.33 hours after chemical dosing in a 384-well plate.NVS_ENZ_hPTPN9 is one of one assay component(s) measured or calculated from the NVS_ENZ_hPTPN9 assay. It is designed to make measurements of enzyme activity, a form of enzyme reporter, as detected with fluorescence intensity signals by Fluorescence and electrophoretic mobility shift technology.Data from the assay component NVS_ENZ_hPTPN9 was analyzed into 1 assay endpoint. This assay endpoint, NVS_ENZ_hPTPN9, was analyzed in the positive analysis fitting direction relative to DMSO as the negative control and baseline of activity. Using a type of enzyme reporter, loss-of-signal activity can be used to understand changes in the enzymatic activity as they relate to the gene PTPN9. Furthermore, this assay endpoint can be referred to as a primary readout, because this assay has produced multiple assay endpoints where this one serves a enzymatic activity function. To generalize the intended target to other relatable targets, this assay endpoint is annotated to the phosphatase intended target family, where the subfamily is non-receptor tyrosine phosphatase.
Binding assays used specific radioligands (tritiated, iodinated) with non-radioactive competitive displacement ligands in agonist or antagonist protocols (as indicated) and various reference compounds and inhibitors to titrate specific binding to receptors and transporters. Most enzyme assays (CYPs, kinases, phosphatases, proteases, HDACs) used recombinant protein and specific substrates (fluorescence mostly, some colorimetric and radioactive) and inhibitors, followed by a biochemical separation of substrate and product. All assays for the biochemical HTS were initially run in duplicate at a single concentration (10 uM for CYP450 assays and 25 uM for all others). Assay-chemical combinations meeting a pre-defined threshold (e.g., 30% inhibition and other criteria defined below) were then run in singleton concentration-response format with maximum concentration of 20 uM for CYPs and 50 uM for all others. Each assay was run with positive and negative controls, and concurrent controls on every plate. The follow-up (secondary) screen tested active chemical-pairs in concentration series, as well as a few additional assays not tested in the primary screen, some selected negative inactives, and several cases re-run in the concentration series for confirmatory purposes.
In the case of `Cc1ccc(N)cc1O`, the call was inactive. For `CN(C)c1ccc(Cc2ccc(N(C)C)cc2)cc1`, the outcome was inactive. In the case of `CCCCC(CC)COC(=O)c1ccc(C(=O)OCC(CC)CCCC)cc1` (stereo not given) it was “inactive”; in that of `O=C1OC(=O)C2C3C=CC(C3)C12` (stereo not given), “inactive”; in that of `O=c1n(CC2CO2)c(=O)n(CC2CO2)c(=O)n1CC1CO1` (stereo not given), “inactive”. In the case of `CC(C)=CCC/C(C)=C/CO` it was “inactive”. The value for `CC[C@H](C)C(=O)O[C@H]1C[C@@H](C)C=C2C=C[C@H](C)[C@H](CC[C@@H]3C[C@@H](O)CC(=O)O3)[C@H]21` was “inactive”; that for `O=C(O)c1cccc(Oc2ccccc2)c1` was “inactive”. For `CN(C)c1ccc(N=NS(=O)(=O)O)cc1`, the compound was classed as inactive. Take `O=C(O)c1cc(N=Nc2ccc(S(=O)(=O)Nc3ccccn3)cc2)ccc1O`: the compound was called inactive.

The values are drawn from PubChem BioAssay (EPA / NIEHS).
